± gives the standard deviation of the averaged measurements.
system: Serratia marcescens K904 PosmB-luxCDABE reporter (pMQ747); experiment: PosmB-lux reporter fold induction (RLU/OD600 relative to no-compound control), highest over Biolog concentrations; higher = stronger reporter activation; conditions: Biolog plate: PM16; well positions: C1-4; ΔrcsB mutant CMS5177; 4 h
Protocol: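 Serratia marcescens K904 (wild type) or its isogenic ΔrcsB mutant, carrying the Rcs-dependent PosmB-luxCDABE reporter plasmid pMQ747, was grown in LB at OD600 0.1 in Biolog Phenotype MicroArray plates PM11-20 for 4 h at 30-32°C. Each compound is present at 3-4 proprietary concentrations (not stated); per the Fig. S1 legend the value given is the highest fold over those wells. Three independent trials.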

Structure (SMILES) | PosmB-lux reporter fold induction
CN(C)S(=O)(=O)N(SC(F)(Cl)Cl)c1ccccc1 [dichlofluanid] | 2.54 ± 1.7

same assay, conditions: Biolog plate: PM20; well positions: G9-12; ΔrcsB mutant CMS5177; 4 h

Structure (SMILES) | PosmB-lux reporter fold induction
Oc1cccc2cccnc12 [8-hydroxy-quinoline] | 1.84 ± 0.48
